# Results published in PubChem BioAssay (NCATS).
# Records with an inconclusive call do not appear. A call without a number means that no potency is given here. The source made the active and inactive calls. Unless noted, the call rests on the fitted dose curve; in most records, active means well fitted curve in the direction sought with a large enough effect; inconclusive means small, poorly fitted or top-dose-only effect, or another doubt; inactive means no such curve, though single readings can be large; an effect the other way counts as inactive or inconclusive.
# How the values were obtained:
# [1] = biological target: Mitogen-activated protein kinase 10 (Mus musculus) (UniProt Q61831); assay: JNK3 AlphaScreen Assay (AID 530; active means well fitted curve in either direction with a large enough effect, not every such curve was filed as active;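 further: kinase came from lysate of stimulated human HepG2 cells; signal reports phosphorylation of biotinylated GST-cJun 1-79 at Ser73 with 10 µM ATP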); conditions: JNK3 lysate, c-Jun phosphorylation; series mostly up to 57.1 µM
# In short: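 Pre-activated (IL-1β/TNFα) JNK3 in HepG2 lysates phosphorylates biotin-GST-cJun(1-79), 10 uM ATP; anti-phospho-cJun(Ser73) AlphaScreen read at room temperature, pH 7.6 Tris buffer. Compounds pre-incubated 15 min as titrations.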
# [2] = biological target: Cytochrome P450 3A4 (Homo sapiens) (UniProt P08684); assay: qHTS Assay for Activators of Cytochrome P450 3A4 (AID 885); conditions: recombinant CYP3A4, Luciferin-PPXE luminescence, 60 min; series mostly up to 57.1 µM; further: nearly all actives have a fitted effect of over 65% in size
# Chain of Cytochrome P450 3A4 (Homo sapiens) (P08684 whole entry, looked up): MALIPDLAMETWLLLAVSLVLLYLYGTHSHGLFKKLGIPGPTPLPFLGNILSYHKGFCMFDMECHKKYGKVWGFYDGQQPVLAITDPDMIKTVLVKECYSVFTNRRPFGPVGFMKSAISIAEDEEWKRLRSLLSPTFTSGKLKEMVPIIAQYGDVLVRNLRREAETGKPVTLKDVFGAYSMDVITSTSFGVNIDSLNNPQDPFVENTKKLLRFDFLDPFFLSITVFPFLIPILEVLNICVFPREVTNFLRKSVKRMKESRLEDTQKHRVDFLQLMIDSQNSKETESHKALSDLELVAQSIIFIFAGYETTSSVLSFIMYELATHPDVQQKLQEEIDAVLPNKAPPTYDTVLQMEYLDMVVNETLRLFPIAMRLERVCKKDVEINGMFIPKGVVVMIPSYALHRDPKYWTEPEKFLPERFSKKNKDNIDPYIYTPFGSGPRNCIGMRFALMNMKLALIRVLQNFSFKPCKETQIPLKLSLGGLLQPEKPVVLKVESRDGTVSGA
# In short: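 20nM CYP3A4 + 25uM Luciferin-PPXE (=KM), 200mM KPO4; cpd 10 min RT; NADPH regen, 60 min RT; stop w/ detection buffer, 20 min; luminescence. Normalized to 57 uM ketoconazole.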
# [3] = biological target: Cytochrome P450 3A4 (Homo sapiens) (UniProt P08684); assay: qHTS Assay for Inhibitors and Substrates of Cytochrome P450 3A4 (AID 884); conditions: recombinant CYP3A4, Luciferin-PPXE luminescence; series mostly up to 57.1 µM; further: potency means the concentration at half of the fitted maximal effect; nearly all actives have a fitted effect of over 50% in size
# In short: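 20 nM human CYP3A4 with 25 uM Luciferin-PPXE (at KM) in 200 mM KPO4, preincubated 10 min with compound; NADPH regeneration started a 60 min RT reaction. Luciferin detected by luminescence, normalized to 57 uM ketoconazole as full inhibition.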
SMILES,outcome [1],Potency [2],Potency [3]
CNC(=O)[C@@]1(C)C=C[C@@H](Cc2ccccc2)N1C(=O)OC,inactive,inactive,
COC(=O)[C@@]1(C)C=C[C@@H](Cc2ccccc2)N1C(=O)c1ccccc1,inactive,inactive,
COC(=O)CNC(=O)C1(C)C=CC2(CCCCC2)N1C(=O)OC (stereo not given),inactive,inactive,
CCCCNC(=O)C(c1ccc(OCC(=O)OC)c(C(=O)OC)c1)N(CCOC)C(=O)CCCCCN1C(=O)NC(c2ccc(-c3ccccc3)cc2)C(C(=O)OCc2ccccc2)=C1C (stereo not given),inactive,inactive,
CCCC[C@@H]1C[C@H]1C(NC(=O)c1cccnc1)c1ccc(-c2ccccc2)cc1 (stereo not given in full),inactive,inactive,
COC(=O)N1[C@H](C)C=C[C@]1(Cc1ccccc1)C(=O)NCc1ccc(C)o1,inactive,inactive,
CCCCCCN(C(=O)CCCCCN1C(=O)NC(c2ccc(-c3ccccc3)cc2)C(C(=O)OCc2ccccc2)=C1C)C(C)C(=O)NCCCC (stereo not given),inactive,inactive,3.16 µM (active)
COC(=O)c1ccc(C(NC(=O)OCc2ccccc2)/C(C)=C/[C@@H](C)C(=O)NCc2cc(C)on2)cc1 (stereo not given in full),inactive,inactive,2 µM (active)
COC(=O)[C@H](Cc1ccccc1)NC(=O)[C@H]1C[C@@H]1[C@H](NC(=O)OCc1ccccc1)c1ccccc1,inactive,inactive,7.94 µM (active)
CNC(=O)C1(C)C=CC2(CCCCC2)N1C(=O)OC (stereo not given),inactive,inactive,
COC(=O)c1ccc(C(NC(=O)OCc2ccccc2)/C(=C/[C@@H](C)C(=O)NCc2ccc(S(C)(=O)=O)cc2)c2cccnc2)cc1 (stereo not given in full),inactive,inactive,2 µM (active)
COC(=O)C1(C)C=CC2(CCCCC2)N1C(C)=O (stereo not given),inactive,inactive,
Cc1nn(-c2ccccc2)nc1CNC(=O)C(C)Cc1ccccc1 (stereo not given),inactive,inactive,2.51 µM (active)
CCCCCCN(C(=O)CCCCCN1C(=O)NC(c2ccc(-c3ccccc3)cc2)C(C(=O)OCc2ccccc2)=C1C)C(C(=O)NCCCC)c1ccc(OCC(=O)O)c(C(=O)O)c1 (stereo not given),inactive,inactive,
COC(=O)c1ccc(C(NC(=O)OCc2ccccc2)/C(C)=C/[C@@H](C)C(=O)NCc2nn(-c3ccccc3)nc2C)cc1 (stereo not given in full),inactive,inactive,2.51 µM (active)
COC(=O)c1ccc(C(/C=C/[C@@H](C)C(=O)NCc2ccccc2)NC(=O)OCc2ccccc2)cc1 (stereo not given in full),inactive,inactive,5.01 µM (active)
CCCCNC(=O)C(c1ccc(OCC(=O)OC)c(C(=O)OC)c1)N(CCC1=CCCCC1)C(=O)CCCCCN1C(=O)NC(c2ccc(-c3ccccc3)cc2)C(C(=O)OCc2ccccc2)=C1C (stereo not given),inactive,inactive,
CNC(=O)C1(C)C=CC2(CCCCC2)N1C(C)=O (stereo not given),inactive,inactive,
COC(=O)[C@@H]1C[C@@]1(C)[C@@H](NC(=O)OCc1ccccc1)c1ccccc1,inactive,inactive,25.1 µM (active)
CCC[C@@H]1C[C@@]1(CCC)[C@@H](NC(=O)Oc1ccccc1)c1ccc(C(=O)OC)cc1,inactive,inactive,15.8 µM (active)
COCCNC(=O)[C@H](C)/C=C(\c1cccnc1)C(NC(=O)OCc1ccccc1)c1ccc(C(=O)OC)cc1 (stereo not given in full),inactive,inactive,5.01 µM (active)
COC(=O)c1ccc(C(NC(=O)OCc2ccccc2)/C(=C/[C@@H](C)C(=O)NCc2ccc(OC)c(OC)c2)c2cccnc2)cc1 (stereo not given in full),inactive,inactive,3.16 µM (active)
COC(=O)CNC(=O)C1(CC(C)C)C=CCN1C(C)=O (stereo not given),inactive,inactive,
COC(=O)N1[C@H](C)C=C[C@]1(Cc1ccccc1)C(=O)NCCCNc1ncc(C(F)(F)F)cc1Cl,inactive,inactive,6.31 µM (active)
CN(C)C(=O)[C@H]1C[C@@H]1[C@H](NC(=O)OCc1ccccc1)c1ccccc1,inactive,inactive,7.94 µM (active)
CC(=O)N1CC=CC1(CC(C)C)C(=O)NCC1CC1 (stereo not given),inactive,inactive,
COCCNC(=O)C1(CC(C)C)C=CCN1C(=O)OC (stereo not given),inactive,inactive,
CNC(=O)[C@]1(C)C[C@H]1[C@H](NC(=O)[C@]1(C)C[C@H]1[C@H](NC(=O)[C@]1(C)C[C@H]1[C@H](NC(=O)[C@]1(C)C[C@H]1[C@H](NC(=O)OCc1ccccc1)c1ccccc1)c1ccccc1)c1ccccc1)c1ccccc1,inactive,inactive,12.6 µM (active)
